This is part of a sample that, as a whole, favours compounds with a hit. Of some 83,000 tested, about 20% had one in any assay.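 The test compound was applied at a single concentration to cells in 96-well plates for 48 hours, and percent growth was recorded.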 Active and inactive are the calls of the source. The calls were made as follows: active = growth percent below 10; inactive = the rest.

For 38 molecules, growth results are on record in PubChem BioAssay (NCI).

One experiment concerns U251 CNS. The experiment is described as follows: NCI-60 one-dose screen, 48 h (100 = growth as untreated, 0 = no growth, -100 = all killed). Particulars: 10 µM unless noted.
On to `CC1(C)CC[C@]2(C(=O)NCC#CCN3CCOCC3)CC[C@]3(C)C(=CC[C@@H]4[C@@]5(C)Cc6c([nH]c7ccccc67)C(C)(C)[C@@H]5CC[C@]43C)[C@@H]2C1`, for which the growth is 87.9% (inactive).

In the case of `COc1ccc(C(=O)/C=C/c2cn(Cc3ccc(Cl)cc3)c3ccccc23)cc1`, the growth was 59.6% (inactive).

With `COC(=O)CCCCCCCCC1(C)C=CC(C(C)O)=CC1` (stereo not drawn), the growth is 98.5% (inactive).

Consider `COc1ccc(-c2nn(Cc3ccccc3)c3c2-c2oncc2CC3)cc1OC`, for which the growth was 93.1% (inactive).

As for `COc1ccc(CNC(=O)COc2ccc(/C=N/Nc3nc4ccccc4s3)cc2)cc1`, the growth is 21.6% (inactive).

The test system of a further experiment is PC-3 prostate. The description is as above. Particulars: 10 µM unless noted.
As to `COc1ccc(NC(=O)c2sc3nc(C)c(C(O)c4ccc(OC)cc4)cc3c2N)cc1` (stereo not drawn), the growth is 22.6% (inactive).

For `N#Cc1c(NC(=O)c2cccc(Br)c2)sc2c1CCCC2`, the growth was 90.9% (inactive).

As for `Clc1ccc(C2CC(c3cccc(Nc4ccncc4)c3)=NN2c2ccccc2)cc1` (stereo not drawn), the growth is 36% (inactive).

Regarding `O=C(OCc1nc2nc(Cl)nc(N3CCOCC3)c2[nH]1)n1ccnc1`, the growth was -24.5% (active).

Consider `CC(=O)O[C@]1(C(C)=O)CC[C@H]2[C@@H]3C=C(Cl)C4=CC(=O)CC[C@]4(C)[C@H]3CC[C@@]21C`, for which the growth is 96.1% (inactive).

Take `CC(=O)c1c[nH]c2ccc(-c3ccnc(Nc4ccc(NC(=O)C5CCCC5)c(CN5CCOCC5)c4)n3)cc12`: the growth is 2.51% (active).

Consider `O=C(N/N=C/c1cccnc1)c1ccccc1Nc1cccc(C(F)(F)F)c1`, for which the growth is 88.8% (inactive).

For the molecule `CN1CCN(CCCOc2ccc3ncnc(Nc4ccc(Oc5cccc(C(F)(F)F)c5)c(Cl)c4)c3c2)CC1`, the growth is 7.28% (active).

Turning to `CN(C)Cc1c(-c2ccccc2)[nH]c2ccccc12`, the growth is 94.9% (inactive).

`O=C(OC(OC(=O)c1cc(Cl)cc(Cl)c1)c1cccc2ccccc12)c1ccccc1` (stereo not drawn): the growth is 91.2% (inactive).

In the case of `CCC(C)C(N)C(=O)NNc1n[nH]c(=S)n1N` (stereo not drawn), the growth was 100% (inactive).

Take `CC[C@H](C)[C@@H]1NC(=O)[C@H](Cc2ccc(O)cc2)N(C)C(=O)[C@H](Cc2ccccc2)NC(=O)CN(C)C(=O)[C@@H]2CCCN2C(=O)[C@@H](Cc2ccccc2)N(C)C(=O)[C@H](CC(C)C)NC1=O`: the growth is 2.42% (active).

Take `C#CC(=O)Nc1cccc(Nc2nc3c(c(NCc4ccccc4)n2)CCCC3)c1`: the growth was -66.2% (active).

On to `CCCCCOc1ccc(/C=N/Nc2cc(C)nc3ccc(Br)cc23)cc1`, for which the growth was 27.3% (inactive).

With `COc1ccc(OC)c(/C=C/[C@H]2O[C@@H](C)[C@H](O)[C@@H]2O)c1`, the growth is 106% (inactive).

Consider `COc1ccc(C(=O)c2cc(C)c(OC)c(C)c2)c(OC)c1O`, for which the growth is 19.5% (inactive).

As for `C=C1C(=O)O[C@H]2[C@H]1CC/C(CNC(=O)/C=C/c1ccc(Br)cc1)=C\CC[C@@]1(C)O[C@@H]21`, the growth is -55.2% (active).

Regarding `O=C(c1ccccc1)N1N=C(c2ccc(-n3ccc(C(F)(F)F)n3)cc2)CC1c1ccc[nH]1` (stereo not drawn), the growth was 83.3% (inactive).

With `CS(=O)(=O)Nc1cc(-c2ccc3ncnc(Nc4ccc5[nH]ncc5c4)c3c2)cnc1Cl`, the growth is 76.8% (inactive).

Consider `Nc1ncc(C#Cc2cncc(NC(=O)c3cccc(C(F)(F)F)c3)c2)c2cccnc12`, for which the growth is 49.9% (inactive).

Regarding `CCOC(=O)Oc1c(OC)cc(C(=O)O[C@@H]2C[C@@H]3CN4CCc5c([nH]c6cc(OC)ccc56)[C@H]4C[C@@H]3[C@H](C(=O)OC)[C@H]2OC)cc1OC`, the growth was 35% (inactive).

For the molecule `O=C1Nc2ccccc2/C1=C\c1cccc(/C=C2/C(=O)Nc3ccccc32)n1`, the growth is -28% (active).

In the case of `NC(=O)CN1CCN(c2ccccc2Cl)CC1`, the growth was 105% (inactive).

Consider `CSc1nnc2c(=O)n(C)c(=O)n(C)c2n1`, for which the growth was 83.2% (inactive).

Turning to `NC(=O)c1cccc(-c2ccccc2N2CCCCC2)c1`, the growth was 83.9% (inactive).

In the case of `COc1cnccc1-c1nc2ccc3[nH]ncc3c2c2c1CCCC2`, the growth is 68.2% (inactive).

Take `c1ccc(-c2nnc(Nc3ccc4c(c3)OCCO4)o2)c(NCc2ccncc2)c1`: the growth was 29.7% (inactive).

Take `CNC(=O)Nc1ccc(-c2nc(N3CCOCC3)nc3c2cnn3C2CCOCC2)cc1`: the growth was 6.22% (active).

`O=C(N/N=C/c1ccc(O)c(O)c1)c1sc2ccccc2c1Cl`: the growth is 66.6% (inactive).

On to `COc1cc(C2CC(c3cccc(Nc4ccncc4)c3)=NN2c2ccccc2)cc(OC)c1OC` (stereo not drawn), for which the growth was 30.2% (inactive).

On to `Nc1ccccc1NC(=O)c1ccc(CN2CCC/C(=C\c3cccc(Cl)c3)C2=O)cc1`, for which the growth was 17.7% (inactive).

In the case of `C[C@H]1[C@H](C)CC[C@]2(CO)CC[C@]3(C)C(=CC[C@@H]4[C@@]5(C)CCCNC(C)(C)[C@@H]5CC[C@]43C)[C@H]12`, the growth was -43.2% (active).

Consider `O=c1[nH]nc(-c2ccc(Br)cc2)cc1Cc1ccc(O)cc1`, for which the growth was 80.4% (inactive).

Turning to `CC1(C)CC[C@]2(C(=O)NCC#CCN3CCOCC3)CC[C@]3(C)C(=CC[C@@H]4[C@@]5(C)Cc6c([nH]c7ccccc67)C(C)(C)[C@@H]5CC[C@]43C)[C@@H]2C1`, the growth was 58.6% (inactive).

Regarding `COc1ccc(C(=O)/C=C/c2cn(Cc3ccc(Cl)cc3)c3ccccc23)cc1`, the growth was 61.3% (inactive).

As for `COC(=O)CCCCCCCCC1(C)C=CC(C(C)O)=CC1` (stereo not drawn), the growth is 97.6% (inactive).

For `COc1ccc(-c2nn(Cc3ccccc3)c3c2-c2oncc2CC3)cc1OC`, the growth was 86.6% (inactive).

`COc1ccc(CNC(=O)COc2ccc(/C=N/Nc3nc4ccccc4s3)cc2)cc1`: the growth is 15.5% (inactive).
